Rows were chosen to be rich in hits. Some 12% of all compounds tested hit in one or more screens of this group.
BAZ2B inh: BAZ2B (human) inhibition | Q9UIF8 | AlphaScreen BAZ2B-H3K14Ac peptide displacement | Potency, µM (series often up to 114 µM), most hits filed as inhibitors | 4.4% of 360,000 active; also: nearly all actives have a fitted effect of over 60% in size
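In this displacement format the biotinylated H3(5-23) peptide acetylated at Lys14 serves as ligand at 50 nM, with BAZ2B at 50 nM in PBS pH 7.4 containing 0.01% Tween-20. Donor and acceptor beads are 10 ug/mL final.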
G9a block: inhibitors of human histone lysine methyltransferase G9a. G9a H3K9 monomethylation, AlphaScreen, 2 h. Potency, µM (titrated, usually from 102 µM), most hits filed as inhibitors. 8.8% of 350,000 active. AID 504332; also: nearly all actives have a fitted effect of over 75% in size
Target sequence (Q96KQ7 913-1193 limits assumed): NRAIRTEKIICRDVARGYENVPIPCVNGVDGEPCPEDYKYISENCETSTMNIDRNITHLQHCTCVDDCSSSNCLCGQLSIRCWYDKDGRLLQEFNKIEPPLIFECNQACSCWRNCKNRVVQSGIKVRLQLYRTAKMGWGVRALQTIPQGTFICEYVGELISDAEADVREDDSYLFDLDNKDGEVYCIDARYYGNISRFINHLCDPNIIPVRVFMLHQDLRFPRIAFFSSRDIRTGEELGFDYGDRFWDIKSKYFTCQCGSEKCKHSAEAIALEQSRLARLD
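Using a bead-based AlphaScreen, monomethylated H3K9 product from 2 h room-temperature reactions (G9a 20 nM, peptide 500 nM, SAM 20 uM) was detected with 0.5 ug/mL rabbit anti-H3K9me1 antibody.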
HP1b chromo inh: inhibitors of HP1-beta chromodomain binding to methylated histone tails; AID 540317; P83916; Potency, µM (highest dose often 114 µM), hits mostly inhibitors; 0.56% of 390,000 active; AlphaScreen HP1-beta / biotin-H3K9me3 peptide binding; also: nearly all actives have a fitted effect of over 70% in size
Target sequence (P83916 whole entry, looked up): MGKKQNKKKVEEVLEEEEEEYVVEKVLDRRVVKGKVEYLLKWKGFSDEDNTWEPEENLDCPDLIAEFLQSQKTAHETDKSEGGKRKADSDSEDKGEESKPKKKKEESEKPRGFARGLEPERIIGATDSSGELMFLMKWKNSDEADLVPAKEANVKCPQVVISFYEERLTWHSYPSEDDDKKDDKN
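HP1-beta protein (50 nM final) preincubated 30 min at room temperature with biotinylated H3(1-18)K9me3 peptide (50 nM) in PBS pH 7.4, 0.01% Tween-20, then compound added for 30 min. AlphaScreen streptavidin donor/nickel chelate acceptor beads (10 ug/mL final), 30 min dark, luminescence read.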
JMJD2A Tudor: JMJD2A Tudor domain (human) inhibition. O75164. AlphaScreen JMJD2A-Tudor / H3K4me3 peptide binding. Potency, µM (series often up to 114 µM), usual class: inhibitors. AID 504339. 4.4% of 390,000 active; also: nearly all actives have a fitted effect of over 50% in size
L3MBTL1 inh: inhibitors of human L3MBTL1; 0.66% of 230,000 active; Potency, µM (doses to about 57.1 µM), usual class: inhibitors; Q9Y468; AlphaScreen L3MBTL1–H3K9me1 peptide binding; also: nearly all actives have a fitted effect of over 60% in size
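AlphaScreen assay: L3MBTL1 (50 nM final) was preincubated 30 min at room temperature with biotinylated H3(1-15)K9me1 peptide (75 nM final), then 30 min with library compounds; streptavidin donor and nickel chelate acceptor beads (10 ug/mL final) added, 30 min dark.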
Sfp inh: blocks B. subtilis Sfp PPTase activity. Q9F4F7. Biochemical Sfp PPTase activity, qHTS. Potency, µM, actives largely listed as inhibitors. 3.5% of 310,000 active. AID 1490;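 also: the enzyme is Sfp with the accession as filed and its product quenches rhodamine fluorescence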
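Fluorescence-quenching assay with 15 nM Sfp, 5 uM rhodamine-CoA and 12.5 uM BHQ-2-labelled ybbR peptide in pH 7.6 Hepes/MgCl2 buffer. Enzyme was pre-incubated with compound for 15 min at room temperature. Rate was taken from the 30-min fluorescence change (525/598 nm).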
Numbers stand for hits; – = inactive; ? = inconclusive; · = not tested or not shown; ! = not active in a repeat; [ ] = another dose, or the depositor's remark. Calls follow the shape of the dose curve; as a rule, active = well fitted curve in the direction sought with a large enough effect; inconclusive = small, poorly fitted or top-dose-only effect, or another doubt; inactive = no such curve, though single readings can be large; an effect the other way counts as inactive or inconclusive.

SMILES	BAZ2B inh	G9a block	HP1b chromo inh	JMJD2A Tudor	L3MBTL1 inh	Sfp inh
CNc1nc(CC(C)=O)ns1	–	79.4µM	–	–	–	–
COc1ccc(NC(=O)CSc2n[nH]c(-c3ccncc3)n2)cc1Cl	·	·	–	–	–	·
CCOc1ccc(NC(=O)c2cc3ccccc3cc2O)cc1	56.2µM	–[12.7 µM]	–	79.4µM	·	–
Cc1[nH]n(-c2ccccc2)c(=O)c1/C=N/N(C)c1ccccc1	?	13µM	–	?	–	–
Cc1cc(N2CCCCC2)nc2ccc(NC(=O)c3ccc(Br)o3)cc12	?	50µM	?	?	·	–
CCC1CCCCN1C(=O)COc1ccc2c(c1)OCO2 (stereo not drawn)	–	70.8µM	–	–	·	–
COc1cccc(C(=O)NC(=S)Nc2ccc(Cl)c(C(=O)O)c2)c1	?	?	–	–	·	?
CCOC(=O)c1c(NC(=O)c2ccoc2C)sc2c1CCC2	–	–	–	–	·	25.1µM
O=[S+]([O-])(c1ccc2nsnc2c1)N1CCN([S+](=O)([O-])c2c(F)cccc2F)CC1	·	·	·	–	·	·
O=C(C1=C(O)/C(=C/c2ccc(O)cc2)CCC1)C(F)(F)F	–	10µM	–	–	–	–
O=C1NC(NS(=O)(=O)c2ccccc2)(C(F)(F)F)C(=O)N1Cc1ccccc1 (stereo not drawn)	–	–	–	–	·	–
O=C1C2CC=CCC2C(=O)N1c1ccc(N2CCN(c3ccccn3)CC2)c([N+](=O)[O-])c1 (stereo not drawn)	8.9µM	?	–	?	·	–
COc1ccc(NC(=O)c2ccco2)cc1NC(=O)COc1ccc(C)cc1C	–	–	–	–	·	·
Oc1[nH]c2ccccc2c1N=Nc1ccc(F)cc1	–	?	–	–	–	–
CCn1c(/C=C/c2c(C)[nH]c3ccccc23)nc2ccccc2c1=O	–	–	–	–	–	–
Cc1nc([N+](=O)[O-])c(C(=O)OCc2ccccc2C#N)n1C	–	–	–	–	–	–
COc1ccccc1Cn1c(=S)[nH]c2cc(C(=O)NCCCN3CCOCC3)ccc2c1=O	–	35µM	–	–	·	–
CCCN(CCC)CC(O)Cn1cc(/C=C/C(=O)c2ccc(OCC)cc2)c2ccccc21 (stereo not drawn)	?	–	–	?	·	·
CC(/C=N/N1C(=O)CSC1=S)=C\c1ccccc1	?	?	–	–	–	–
CCc1nnc2c(NCCc3ccc(OC)c(OC)c3)nc3ccccc3n12	?	–	–	32µM!	·	–
COc1ccc(OC)c(C(O)c2coc3ccc(O)c(CN4CCOCC4)c23)c1 (stereo not drawn)	–	–	–	89µM	–	–
CCn1c(/C=C\c2ccccc2C)nc2ccccc2c1=O	–	–	–	–	–	–
Cc1ccc(C)c(NS(=O)(=O)c2cc(C(=O)NCc3ccccn3)ccc2C)c1	?	–	–	–	·	–
CN(C)c1ccc(/C=N/NC(=O)C(O)(c2ccccc2)c2ccccc2)o1	–	7.9µM	–	?	–	2.8µM
Cc1nnc(SCCn2c(N3CCC(Cc4ccccc4)CC3)nc3c2c(=O)[nH]c(=O)n3C)s1	?	–[12.7 µM]	–	–	·	–
Cn1cccc1/C=N\NC(=O)C1COc2ccc(C(C)(C)C)cc2O1 (stereo not drawn)	35.5µM	·	–	–	·	–
COc1cc(/C=C2\SC(=S)N(CCC(=O)N3CCN(C)CC3)C2=O)cc(OC)c1OC	–	50.1µM	?	?	·	–
Cc1ccc(C(=O)CN2C(=O)NC3(CCc4ccccc43)C2=O)s1 (stereo not drawn)	–	–	–	–	–	·
CC1(C)CC(=O)c2sc(NC(=O)CN3CCCCC3)nc2C1	·	14µM	–	?	–	–
CCc1ccc(OCCn2c(CCNC(=O)C3CCCCC3)nc3ccccc32)cc1	·	·	–	–	·	·

Screening results deposited in PubChem BioAssay by National Center for Advancing Translational Sciences (NCATS).
